The values below come from PubChem BioAssay (NCI).

Holding throughout (assay): NCI-60 one-dose screen, 48 h (100 = growth as untreated, 0 = no growth, -100 = all killed)
One assay relates to NCI-H522 lung. Particulars: 10 µM unless noted.
For another assay, the system named is COLO 205 colon. Particulars: 10 µM.
The subject of the next assay is MALME-3M melanoma. The following applies: 10 µM unless noted.
For another assay, the system named is HCT-15 colon. Particulars: 10 µM.
For the next assay, the system named is SNB-19 CNS. The following applies: 10 µM unless noted.
Another assay concerns SK-MEL-5 melanoma. The following applies: 10 µM unless noted.
A further assay concerns LOX IMVI melanoma. Particulars: 10 µM unless noted.
The subject of a further assay is TK-10 renal. Particulars: 10 µM unless noted.
Another assay has as its system CCRF-CEM leukemia. Particulars: 10 µM unless noted.
A further assay relates to MOLT-4 leukemia. Particulars: 10 µM.
The test system of a further assay is SR leukemia. The following applies: 10 µM.
The subject of another assay is OVCAR-8 ovarian. The following applies: 10 µM unless noted.
In a further assay the test system is IGROV1 ovarian. Particulars: 10 µM.
In another assay the test system is MDA-MB-435 melanoma. Particulars: 10 µM unless noted.
A further assay relates to HCC-2998 colon. Particulars: 10 µM unless noted.
A further assay concerns EKVX NSCLC. Particulars: 10 µM unless noted.
Another assay deals with SN12C renal. The following applies: 10 µM unless noted.
For another assay, the system named is RPMI-8226 leukemia. Particulars: 10 µM unless noted.

Compounds without any hit were thinned out: in the full panel of roughly 83,000, 20% have a hit.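 Cell lines were cultured in 96-well plates, exposed to a single compound concentration, and assessed for percent growth 48 hours later.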 Values without a mark were called inactive. Active and inactive are the calls of the source. The calls were made as follows: active = growth percent below 10; inactive = the rest.

In the case of `CNC(C)Cc1ccccc1` (configuration not stated) (tested in a mixture with another compound), the growth was 82.4% in the assay with NCI-H522 lung; 102% in the assay with COLO 205 colon; 103% in the assay on MALME-3M melanoma; 101% in the assay with HCT-15 colon; 105% in the assay on SNB-19 CNS; 99.6% in the assay on SK-MEL-5 melanoma. Further, the growth in the assay with LOX IMVI melanoma was 98.7%; with TK-10 renal, 92.8%; in the assay with CCRF-CEM leukemia, 105%; in the assay on MOLT-4 leukemia, 90.6%; with SR leukemia, 108%; in the assay on OVCAR-8 ovarian, 113%. The growth with IGROV1 ovarian is 101%; in the assay on MDA-MB-435 melanoma, 104%; with HCC-2998 colon, 101%.
Take `CO[C@@H]1[C@H](OC(=O)NC(=O)CCl)CC[C@]2(CO2)[C@H]1[C@@]1(C)O[C@@H]1CC=C(C)C`: the growth is 10.3% in the assay on NCI-H522 lung; 57.4% in the assay with COLO 205 colon; 57.7% in the assay with MALME-3M melanoma; 30% in the assay on HCT-15 colon; 48.6% in the assay on SNB-19 CNS; 55.4% with SK-MEL-5 melanoma. Further, the growth in the assay with LOX IMVI melanoma was 22.8%; with EKVX NSCLC, 91.7%; in the assay on SN12C renal it was 72.3%; in the assay on CCRF-CEM leukemia, 31.8%; in the assay on MOLT-4 leukemia it was 63%; with SR leukemia, 21.5%. The growth in the assay with RPMI-8226 leukemia is 45.4%; in the assay on IGROV1 ovarian, -10.6% (active); in the assay with MDA-MB-435 melanoma, 62.6%; in the assay with HCC-2998 colon, 80.9%.
Turning to `COc1cc2c(cc1OC)CN(C)C(C)C2` (configuration not stated), the growth in the assay with NCI-H522 lung is 82.3%; in the assay on COLO 205 colon, 102%; in the assay on MALME-3M melanoma it was 95.9%; with SNB-19 CNS, 99%; in the assay with SK-MEL-5 melanoma, 101%; with LOX IMVI melanoma it was 95.1%. The growth is 109% in the assay on EKVX NSCLC; 94.2% in the assay with SN12C renal; 101% with TK-10 renal; 100% in the assay with CCRF-CEM leukemia; 113% in the assay with MOLT-4 leukemia; 101% in the assay with SR leukemia. In addition, the growth with OVCAR-8 ovarian was 105%; in the assay with MDA-MB-435 melanoma, 101%.
For the compound `O=C(CI)Nc1ccc(Br)cc1`, the growth was -85% (active) in the assay with NCI-H522 lung; -78.2% (active) in the assay with COLO 205 colon; -65% (active) in the assay with MALME-3M melanoma; 1.13% (active) in the assay with HCT-15 colon; 92.1% in the assay with SNB-19 CNS; -78.6% (active) with LOX IMVI melanoma. Besides, the growth is 102% in the assay with EKVX NSCLC; 15.7% with SN12C renal; -81.4% (active) in the assay on TK-10 renal; -31.7% (active) in the assay on CCRF-CEM leukemia; -53% (active) in the assay on SR leukemia; 36.6% with RPMI-8226 leukemia. Further, the growth is 11.9% in the assay on OVCAR-8 ovarian, -55.2% (active) in the assay on IGROV1 ovarian, 52% in the assay with MDA-MB-435 melanoma and 102% in the assay on HCC-2998 colon.
In the case of `CCCCN(CCCC)CC(O)c1ccccc1` (configuration not stated), the growth in the assay on NCI-H522 lung is 112%; in the assay with COLO 205 colon, 134%; with HCT-15 colon, 104%; in the assay on SNB-19 CNS it was 106%; in the assay on SK-MEL-5 melanoma, 118%; with EKVX NSCLC, 96.7%. Moreover, the growth in the assay with SN12C renal is 111%; with TK-10 renal, 115%; in the assay on CCRF-CEM leukemia it was 99.8%; in the assay on MOLT-4 leukemia, 97.2%; in the assay on SR leukemia it was 102%; with RPMI-8226 leukemia, 113%. For the same compound, the growth with OVCAR-8 ovarian is 109%; in the assay on IGROV1 ovarian it was 115%; in the assay with MDA-MB-435 melanoma it was 105%; with HCC-2998 colon, 102%.
As for `COc1ccc(/C=C\c2cc(OC)c(OC)c(OC)c2)cc1N/C=C\C(=O)c1c[nH]c2ccccc12`, the growth with NCI-H522 lung was -9.96% (active); with COLO 205 colon, -65.6% (active); in the assay on MALME-3M melanoma, 57.8%; in the assay with SNB-19 CNS, 38.6%; in the assay on SK-MEL-5 melanoma, -53.9% (active); in the assay on TK-10 renal, 60.1%. Further, the growth in the assay with CCRF-CEM leukemia is 5.7% (active); with MOLT-4 leukemia it was 14.4%; with RPMI-8226 leukemia it was 19.5%; with OVCAR-8 ovarian it was 21.4%; in the assay with IGROV1 ovarian, 21.8%; with MDA-MB-435 melanoma it was -7.95% (active). For the same compound, the growth with HCC-2998 colon was 21.4%.
For `C1CNC2CCCC2C1` (configuration not stated), the growth in the assay on NCI-H522 lung was 91.7%; in the assay on COLO 205 colon, 102%; in the assay on MALME-3M melanoma it was 99.4%; in the assay on HCT-15 colon it was 99.2%; in the assay on SNB-19 CNS, 111%; in the assay with LOX IMVI melanoma it was 101%. Moreover, the growth was 111% in the assay with SN12C renal; 103% with TK-10 renal; 101% with RPMI-8226 leukemia; 106% in the assay on OVCAR-8 ovarian; 117% in the assay with IGROV1 ovarian; 105% in the assay on MDA-MB-435 melanoma. Moreover, the growth in the assay on HCC-2998 colon is 107%.
`C[CH2][Sn]([CH2]C)([CH2]C)[NH]S(=O)(=O)c1ccc(C)cc1`: the growth in the assay with NCI-H522 lung was 110%; with COLO 205 colon it was 128%; in the assay on MALME-3M melanoma, 110%; with HCT-15 colon it was 96.5%; with SNB-19 CNS, 114%; with SK-MEL-5 melanoma, 110%. Moreover, the growth is 99% with EKVX NSCLC; 106% in the assay with SN12C renal; 109% in the assay on TK-10 renal; 108% in the assay with CCRF-CEM leukemia; 101% with MOLT-4 leukemia; 99.7% in the assay on SR leukemia. For the same compound, the growth with RPMI-8226 leukemia is 115%; in the assay on IGROV1 ovarian, 111%; in the assay on MDA-MB-435 melanoma it was 102%; in the assay with HCC-2998 colon, 99.9%.
Turning to `C1CN1c1nc(N2CC2)nc(N2CC2)n1`, the growth in the assay on NCI-H522 lung is -12.1% (active); in the assay on COLO 205 colon, 61.4%; with MALME-3M melanoma, 49.7%; with HCT-15 colon, 23.8%; in the assay with SNB-19 CNS it was 35.9%; in the assay with SK-MEL-5 melanoma it was 20.1%. Further, the growth was 17% in the assay with LOX IMVI melanoma; 86.3% with EKVX NSCLC; 51.7% in the assay with SN12C renal; 78.3% with TK-10 renal; 10.5% in the assay with MOLT-4 leukemia; 6.79% (active) with SR leukemia. Further, the growth is 29.3% with RPMI-8226 leukemia, -3.62% (active) in the assay with IGROV1 ovarian, 63.9% with MDA-MB-435 melanoma and 49.7% in the assay with HCC-2998 colon.
In the case of `CC1(C)CC2(CC(C)(C)c3cc(O)c(O)cc32)c2cc(O)c(O)cc21`, the growth is 37.4% with NCI-H522 lung; 102% in the assay with COLO 205 colon; 101% with MALME-3M melanoma; 89.5% in the assay on HCT-15 colon; 104% in the assay on SNB-19 CNS; 92.5% with SK-MEL-5 melanoma. Further, the growth in the assay with LOX IMVI melanoma was 94.8%; in the assay with EKVX NSCLC it was 95.1%; with SN12C renal it was 94.2%; with CCRF-CEM leukemia it was 84.5%; with MOLT-4 leukemia, 71.6%; in the assay with SR leukemia it was 70.3%. In addition, the growth in the assay with RPMI-8226 leukemia was 103%; with OVCAR-8 ovarian it was 97.3%; in the assay with IGROV1 ovarian, 98.4%; in the assay on MDA-MB-435 melanoma, 84.8%; in the assay with HCC-2998 colon, 102%.
